What all share (experiment): PBM binding z-score (relative to random genomic background probes); higher = stronger binding; sequences stand for … in GC…GCGATTGACAGCGTAGAATGAAGG
In experiment [1] the test system is RARb homodimer (NR concentration 270 nM). In a few lines:
(§1)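 Antibodies against each partner of ligand-free nuclear receptor dimers (one per run) detected binding on custom Agilent 4×180K protein-binding microarrays after 1 h incubation. The double-stranded probes had 34-nt variable regions carrying direct-repeat seeds, single-nucleotide variants, half-site ablations and random human genomic background sequences. Binding z-scores, from regression-normalized fluorescence, use the random background probes as reference.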

In experiment [2] the test system is RARg:RXRa (NR concentration 270 nM, RXRa partner concentration 90 nM). Put shortly:
as §1

In experiment [3] the test system is RARg homodimer (NR concentration 270 nM). Put shortly:
as §1

The subject of experiment [4] is RXRa DBDmut IVT, anti-RXR (DBD mutation: RXRa K156A/R161A, NR concentration 90 nM). In a few lines:
as §1

The subject of experiment [5] is RXRa homodimer (NR concentration 180 nM). In a few lines: as §1
Experiment [6] relates to THRa:RXRa (NR concentration 90 nM, RXRa partner concentration 90 nM). Put shortly: as §1
The test system of experiment [7] is THRa homodimer (NR concentration 90 nM). In a few lines:
as §1

Experiment [8] concerns VDR homodimer (NR concentration 270 nM). In a few lines: as §1

As to CGAACTAGGTCACTGACAGGACAGTGAATAGTAA, the PBM binding z-score in experiment [1] was 3.15; in experiment [2] it was 4.78; in experiment [3], 4.99; in experiment [4] it was 1.48; in experiment [5] it was 2.88; in experiment [6], 2.81. Also, the PBM binding z-score in experiment [7] is 0.889; in experiment [8] it was 0.448.

In the case of TAGCCTAGGTAATGCGGGCCAGTATAGTGTCGGC, the PBM binding z-score in experiment [1] is -0.521; in experiment [2], -0.6; in experiment [3], -0.559; in experiment [4] it was -1.3; in experiment [5], -0.499; in experiment [6] it was -0.418. For the same sequence, the figures for the PBM binding z-score in experiment [7] and in experiment [8] were -0.74 and -0.784, respectively.

As for GCATATAGGTAATACAAGGTAAAAGTCCGATTGT, the PBM binding z-score in experiment [1] is -0.415; in experiment [2], 0.25; in experiment [3] it was 0.58; in experiment [4], 0.137; in experiment [5] it was 0.294; in experiment [6], 3.49. Moreover, the PBM binding z-score was 0.0793 in experiment [7] and -0.0351 in experiment [8].

For CGTCCAAGGTCAGAGAGGACAGTGAATGCCGAGT, the PBM binding z-score was 4.12 in experiment [1]; 4.57 in experiment [2]; 5.67 in experiment [3]; 2.6 in experiment [4]; 3.68 in experiment [5]; 3.67 in experiment [6]. Also, the results for the PBM binding z-score in experiment [7] and in experiment [8] were 2.08 and 2.85, respectively.

TCATATAGGTAAATGCTAGGTGAATGTCCGATCT: the PBM binding z-score in experiment [1] stood at 0.278; in experiment [2] it was 0.529; in experiment [3] it was 0.626; in experiment [4] it was 1.46; in experiment [5] it was 0.893; in experiment [6] it was 1.49. The results for the PBM binding z-score in experiment [7] and in experiment [8] were 0.604 and 0.143, respectively.

For the sequence CGAACTAGGTTAGAACAGGACAGTGAAGGATGAT, the PBM binding z-score worked out at 0.456 in experiment [1]; 0.384 in experiment [2]; 0.607 in experiment [3]; 0.0179 in experiment [4]; 0.171 in experiment [5]; 1.92 in experiment [6]. Besides, the PBM binding z-score in experiment [7] is -0.166; in experiment [8], -0.137.

As to CCTTACGGGTTACTGACAGGTTATAGCATTTGGA, the PBM binding z-score turned out to be 0.885 in experiment [1]; 2.22 in experiment [2]; 0.806 in experiment [3]; 0.177 in experiment [4]; 1.54 in experiment [5]; 1.11 in experiment [6]. In addition, the PBM binding z-score in experiment [7] is -0.00572; in experiment [8] it was 0.261.

Source of the values: the supplement of paper PMC6555819.
